Consider 14 compounds from PubChem BioAssay (NCI).

About 83,000 compounds went through this panel and 20% of them were active in at least one assay; those are over-represented in the sample as a whole.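 The endpoint reported here, percent growth, reads 100 for growth as untreated, 0 for no net growth and -100 for all cells dead.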 Values without a mark were called inactive. Activity calls are given as the source filed them. Rule for the calls: active = growth percent below 10; inactive = the rest.

Test systems include HCT-15 colon; HT29 colon; SNB-75 CNS; SNB-19 CNS; U251 CNS; SK-MEL-5 melanoma; UACC-62 melanoma; LOX IMVI melanoma; SK-MEL-28 melanoma.
Experiment in all cases: NCI-60 one-dose screen, 48 h (100 = growth as untreated, 0 = no growth, -100 = all killed)
Details in all cases: 10 µM unless noted

On to `CN(C)C(=S)N=Nc1c(O)[nH]c2ccccc12`, for which the growth with HCT-15 colon is 31.7%; in the assay on HT29 colon, 28.7%; in the assay on SNB-75 CNS it was 48.4%; in the assay with SNB-19 CNS, 18.3%; with U251 CNS it was 17%; in the assay on SK-MEL-5 melanoma, 4.77% (active). Moreover, the values for the growth with UACC-62 melanoma, with LOX IMVI melanoma and with SK-MEL-28 melanoma were -16.9% (active), 14% and 37.5%, respectively.
Take `C#CCOc1ccc2ncnc(N3CCN(C(=O)CCl)CC3)c2c1`: the growth is 58.8% [8.25 µM] in the assay on HCT-15 colon; 71.7% [8.25 µM] in the assay with HT29 colon; 101% [8.25 µM] in the assay with SNB-75 CNS; 95.9% [8.25 µM] in the assay with SNB-19 CNS; 91.2% [8.25 µM] with U251 CNS; 57.7% [8.25 µM] with SK-MEL-5 melanoma. Also, the growth was 68.2% [8.25 µM] with UACC-62 melanoma, 47.4% [8.25 µM] in the assay on LOX IMVI melanoma and 98.4% [8.25 µM] with SK-MEL-28 melanoma.
With `Cc1cc(Nc2ccc(C)c(Cl)c2)n2nc(C(F)(F)F)nc2n1`, the growth is 66.9% with HCT-15 colon; 25.5% with HT29 colon; -30.7% (active) in the assay on SNB-75 CNS; 37.4% with SNB-19 CNS; -18.3% (active) in the assay with U251 CNS; 75.4% in the assay with SK-MEL-5 melanoma. The growth in the assay with UACC-62 melanoma is 66.9%; with LOX IMVI melanoma it was 12.2%; with SK-MEL-28 melanoma, 82.8%.
With `Fc1ccc(CNc2cccc3[nH]c(C(F)(F)F)nc23)cc1`, the growth is 98.3% in the assay with HCT-15 colon; 104% in the assay with HT29 colon; 73.9% in the assay on SNB-75 CNS; 79.2% with SNB-19 CNS; 80.7% in the assay with U251 CNS; 96.1% in the assay on SK-MEL-5 melanoma. In addition, the growth was 79.6% in the assay on UACC-62 melanoma, 99.4% in the assay on LOX IMVI melanoma and 89% with SK-MEL-28 melanoma.
Take `Cc1cc(C)nc(SC2=C(Nc3cccc(Cl)c3C)C(=O)N(Cc3ccccc3)C2=O)n1`: the growth in the assay on HCT-15 colon was 51.6% [30 µM]; in the assay on HT29 colon it was 30.2% [30 µM]; in the assay on SNB-75 CNS, 50.5% [30 µM]; in the assay on SNB-19 CNS it was 71.9% [30 µM]; in the assay with U251 CNS it was 49.4% [30 µM]; with SK-MEL-5 melanoma, 64.3% [30 µM]. Further, the growth in the assay on UACC-62 melanoma was 56.2% [30 µM]; in the assay on LOX IMVI melanoma it was 59% [30 µM]; in the assay with SK-MEL-28 melanoma, 85.1% [30 µM].
For the compound `Cc1cc2nc3[nH]c4ccccc4c3nc2cc1C`, the growth with HCT-15 colon was 80.3%; in the assay with HT29 colon it was 95.1%; in the assay on SNB-75 CNS, 51.2%; with SNB-19 CNS, 89.7%; in the assay on U251 CNS, 58.1%; with SK-MEL-5 melanoma it was 88.9%. Also, the figures for the growth in the assay with UACC-62 melanoma, in the assay on LOX IMVI melanoma and in the assay with SK-MEL-28 melanoma were 90.3%, 64.1% and 90%, respectively.
As to `C#CCOc1ccc2ncnc(Nc3cccc(CNC(=O)CCl)c3)c2c1`, the growth was 45.2% [8.25 µM] in the assay on HCT-15 colon; 35% [8.25 µM] with HT29 colon; 15.5% [8.25 µM] in the assay with SNB-75 CNS; 60.7% [8.25 µM] in the assay with SNB-19 CNS; 10.1% [8.25 µM] in the assay with U251 CNS; 14.5% [8.25 µM] with SK-MEL-5 melanoma. The growth in the assay with UACC-62 melanoma is 40.3% [8.25 µM]; with LOX IMVI melanoma it was 53.9% [8.25 µM]; with SK-MEL-28 melanoma it was 69% [8.25 µM].
In the case of `Cn1c(=O)[nH]c(=O)c2nc(CCC(=O)NCCC(=O)O)c(=O)[nH]c21`, the growth in the assay with HCT-15 colon was 106%; with HT29 colon, 106%; in the assay with SNB-75 CNS it was 89%; with SNB-19 CNS, 104%; with U251 CNS, 98.2%; in the assay on SK-MEL-5 melanoma it was 103%. In addition, the growth was 105% with UACC-62 melanoma, 98.6% in the assay on LOX IMVI melanoma and 103% with SK-MEL-28 melanoma.
As to `O=C(CN1C(=O)/C(=C/c2ccc(Cl)cc2)SC1=S)NCCCN1CCOCC1`, the growth in the assay with HCT-15 colon is 93.1%; in the assay on HT29 colon, 114%; in the assay with SNB-75 CNS, 92.8%; with SNB-19 CNS it was 97.9%; in the assay with U251 CNS, 98.4%; in the assay with SK-MEL-5 melanoma, 95.7%. For the same compound, the growth is 97% in the assay on UACC-62 melanoma, 90.5% in the assay on LOX IMVI melanoma and 101% with SK-MEL-28 melanoma.
`O=[N+]([O-])c1ccc(Nc2nc(NCCN3CCOCC3)ncc2[N+](=O)[O-])cc1`: the growth with HCT-15 colon is 84.9%; with HT29 colon it was 91.8%; with SNB-75 CNS, 76.4%; in the assay on SNB-19 CNS, 83.9%; with U251 CNS, 88.6%; in the assay on SK-MEL-5 melanoma it was 96%. The growth with UACC-62 melanoma was 84.2%; in the assay on LOX IMVI melanoma, 96.8%; in the assay on SK-MEL-28 melanoma it was 98%.
With `Nc1ccc(-c2cc3c(NCc4ccccc4)ncnc3s2)cc1`, the growth with HCT-15 colon is 82.2%; in the assay with HT29 colon, 103%; with SNB-75 CNS it was 89.2%; in the assay with SNB-19 CNS, 73.6%; in the assay on U251 CNS, 82.4%; in the assay on SK-MEL-5 melanoma, 55.7%. For the same compound, the growth in the assay with UACC-62 melanoma was 71.8%; with LOX IMVI melanoma, 84.2%; in the assay with SK-MEL-28 melanoma it was 92.3%.
In the case of `Cn1cc(-c2nonc2-c2cn(C)c3ccc(F)cc23)c2cc(F)ccc21`, the growth is 30.8% in the assay on HCT-15 colon; 12.3% with HT29 colon; 53.8% in the assay on SNB-75 CNS; 60.1% in the assay on SNB-19 CNS; 45.2% with U251 CNS; 51.4% in the assay with SK-MEL-5 melanoma. The figures for the growth in the assay with UACC-62 melanoma, with LOX IMVI melanoma and with SK-MEL-28 melanoma were 50.6%, 57.9% and 69%, respectively.
As for `COc1ccc(C2CC(c3ccc4ccccc4c3)=NN2/C=C2\SC(=S)N(NC(=O)Cc3ccccc3Nc3c(Cl)cccc3Cl)C2=O)cc1` (stereo unspecified), the growth with HCT-15 colon is 19.4%; in the assay with HT29 colon it was 32.3%; in the assay with SNB-75 CNS it was -15.7% (active); in the assay on SNB-19 CNS, 32%; in the assay on U251 CNS, 16.1%; in the assay on SK-MEL-5 melanoma, 19.6%. Also, the growth in the assay on UACC-62 melanoma was 42.8%; in the assay with LOX IMVI melanoma, 37.1%; in the assay with SK-MEL-28 melanoma, 57%.
For the compound `COc1ccc(S(=O)(=O)N2CCCCCC2)cc1NC(=O)c1[nH]c(C)c2c1CCCCC2=O`, the growth is 12.8% in the assay with HCT-15 colon; 16.8% in the assay with HT29 colon; 4.93% (active) in the assay with SNB-75 CNS; 38.2% in the assay with SNB-19 CNS; 29.9% in the assay with U251 CNS; -43.8% (active) with SK-MEL-5 melanoma. Moreover, the growth with UACC-62 melanoma was 15.8%; in the assay with LOX IMVI melanoma, -33.6% (active); with SK-MEL-28 melanoma, 49.8%.
